Reference: article PMC12820563, “FoxP3 forms a head-to-head dimer in vivo and stabilizes its multimerization on adjacent microsatellites”
Over roughly 16,000 sequences, “rpm ratio (pull-down/input)” has its median near 0.94; the highest 2% begin near 1.7. Many of the other results were omitted from the sample, so the highest values are more common in it than they were.

The sequences below were run against T1, MBP-FoxP1dN (Mus musculus, UniProt P58462 326-579) (assay: PD-seq (MBP pull-down with sequencing); 20 mM Tris-HCl pH 7.5, 100 mM NaCl, 1.5 mM MgCl2, 0.4 uM protein, 0.1 uM dsDNA library, 30 min, room temperature, amylose pull-down; high values mean tight binding). Conditions: protein: recombinant; tags: His6-MBP; chain copies: 2; dsDNA, one strand shown.
T1 sequence: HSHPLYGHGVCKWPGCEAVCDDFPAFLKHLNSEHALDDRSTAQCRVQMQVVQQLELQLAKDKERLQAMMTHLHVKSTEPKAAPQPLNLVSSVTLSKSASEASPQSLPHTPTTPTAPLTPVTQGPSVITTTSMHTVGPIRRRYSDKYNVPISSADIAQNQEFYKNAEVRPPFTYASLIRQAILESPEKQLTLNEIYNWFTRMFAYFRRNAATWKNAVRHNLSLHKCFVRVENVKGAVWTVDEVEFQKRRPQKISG
Method in brief: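 A fragment of mouse FoxP3 or FoxP1 without its N-terminus, carrying a His6-MBP tag and produced in E. coli, was combined at 0.4 µM with a 0.1 µM degenerate double-stranded DNA library filled in with Klenow. The mixture sat for 30 min at room temperature in Tris pH 7.5 buffer containing NaCl and MgCl2. Protein–DNA complexes were captured on amylose resin, washed three times, and the DNA was freed with proteinase K, barcoded by PCR and sequenced on Illumina. Binding is expressed as reads-per-million enrichment of pull-down over input, with replicates pooled.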

Sequence | binding signal
GATGATTGTTCTCCCAGCTGATGAATTAGATTTCTCGAGTAAACAAATTTTCCTAATCTTTCTGTTCAAGCGCCATCTAC | 0.85 RPM ratio (pull-down/input)
GATGATTGTTCTCCCAGCTGATGAATTCACGACCTCGAGTAAACAAATTTTCCTAATCTTTCTGTTCAAGCGCCATCTAC | 0.767 RPM ratio (pull-down/input)
GATGATTGTTCTCCCAGCTGATGAATTGTTGAATTCGAGTAAACAAATTTTCCTAATCTTTCTGTTCAAGCGCCATCTAC | 1.15 RPM ratio (pull-down/input)
GATGATTGTTCTCCCAGCTGATGAATTAGGTGGGTCGAGTAAACAAATTTTCCTAATCTTTCTGTTCAAGCGCCATCTAC | 0.78 RPM ratio (pull-down/input)
GATGATTGTTCTCCCAGCTGATGAATTGATCTGATCGAGTAAACAAATTTTCCTAATCTTTCTGTTCAAGCGCCATCTAC | 0.968 RPM ratio (pull-down/input)
GATGATTGTTCTCCCAGCTGATGAATTGTTTATGTCGAGTAAACAAATTTTCCTAATCTTTCTGTTCAAGCGCCATCTAC | 2.77 RPM ratio (pull-down/input)
GATGATTGTTCTCCCAGCTGATGAATTTGTTCTGTCGAGTAAACAAATTTTCCTAATCTTTCTGTTCAAGCGCCATCTAC | 1.07 RPM ratio (pull-down/input)
GATGATTGTTCTCCCAGCTGATGAATTATATTGTTCGAGTAAACAAATTTTCCTAATCTTTCTGTTCAAGCGCCATCTAC | 2.08 RPM ratio (pull-down/input)
GATGATTGTTCTCCCAGCTGATGAATTTCCTGCGTCGAGTAAACAAATTTTCCTAATCTTTCTGTTCAAGCGCCATCTAC | 0.938 RPM ratio (pull-down/input)
GATGATTGTTCTCCCAGCTGATGAATTTCAGTCATCGAGTAAACAAATTTTCCTAATCTTTCTGTTCAAGCGCCATCTAC | 1 RPM ratio (pull-down/input)
GATGATTGTTCTCCCAGCTGATGAATTTGATGTGTCGAGTAAACAAATTTTCCTAATCTTTCTGTTCAAGCGCCATCTAC | 1.16 RPM ratio (pull-down/input)
GATGATTGTTCTCCCAGCTGATGAATTTGCTCGATCGAGTAAACAAATTTTCCTAATCTTTCTGTTCAAGCGCCATCTAC | 0.994 RPM ratio (pull-down/input)
GATGATTGTTCTCCCAGCTGATGAATTATTAATTTCGAGTAAACAAATTTTCCTAATCTTTCTGTTCAAGCGCCATCTAC | 1.34 RPM ratio (pull-down/input)
GATGATTGTTCTCCCAGCTGATGAATTATGTCTGTCGAGTAAACAAATTTTCCTAATCTTTCTGTTCAAGCGCCATCTAC | 0.913 RPM ratio (pull-down/input)
GATGATTGTTCTCCCAGCTGATGAATTGTTTGTGTCGAGTAAACAAATTTTCCTAATCTTTCTGTTCAAGCGCCATCTAC | 2.77 RPM ratio (pull-down/input)
GATGATTGTTCTCCCAGCTGATGAATTGTCATTATCGAGTAAACAAATTTTCCTAATCTTTCTGTTCAAGCGCCATCTAC | 1.31 RPM ratio (pull-down/input)
GATGATTGTTCTCCCAGCTGATGAATTACTAATGTCGAGTAAACAAATTTTCCTAATCTTTCTGTTCAAGCGCCATCTAC | 1.28 RPM ratio (pull-down/input)
GATGATTGTTCTCCCAGCTGATGAATTACTATTGTCGAGTAAACAAATTTTCCTAATCTTTCTGTTCAAGCGCCATCTAC | 2.38 RPM ratio (pull-down/input)
GATGATTGTTCTCCCAGCTGATGAATTCCAAGCGTCGAGTAAACAAATTTTCCTAATCTTTCTGTTCAAGCGCCATCTAC | 0.867 RPM ratio (pull-down/input)
GATGATTGTTCTCCCAGCTGATGAATTGTATTGATCGAGTAAACAAATTTTCCTAATCTTTCTGTTCAAGCGCCATCTAC | 2.22 RPM ratio (pull-down/input)
GATGATTGTTCTCCCAGCTGATGAATTTCTTTGCTCGAGTAAACAAATTTTCCTAATCTTTCTGTTCAAGCGCCATCTAC | 0.931 RPM ratio (pull-down/input)
GATGATTGTTCTCCCAGCTGATGAATTGTAATACTCGAGTAAACAAATTTTCCTAATCTTTCTGTTCAAGCGCCATCTAC | 1.04 RPM ratio (pull-down/input)

Sequence | binding signal
GATGATTGTTCTCCCAGCTGATGAATTATTTATTTCGAGTAAACAAATTTTCCTAATCTTTCTGTTCAAGCGCCATCTAC | 2.06 RPM ratio (pull-down/input)
GATGATTGTTCTCCCAGCTGATGAATTAACAGACTCGAGTAAACAAATTTTCCTAATCTTTCTGTTCAAGCGCCATCTAC | 0.866 RPM ratio (pull-down/input)
GATGATTGTTCTCCCAGCTGATGAATTTTCCCTATCGAGTAAACAAATTTTCCTAATCTTTCTGTTCAAGCGCCATCTAC | 0.937 RPM ratio (pull-down/input)
GATGATTGTTCTCCCAGCTGATGAATTGCTGTTATCGAGTAAACAAATTTTCCTAATCTTTCTGTTCAAGCGCCATCTAC | 1.85 RPM ratio (pull-down/input)
GATGATTGTTCTCCCAGCTGATGAATTAAAAGTCTCGAGTAAACAAATTTTCCTAATCTTTCTGTTCAAGCGCCATCTAC | 0.816 RPM ratio (pull-down/input)
GATGATTGTTCTCCCAGCTGATGAATTCTCTTTGTCGAGTAAACAAATTTTCCTAATCTTTCTGTTCAAGCGCCATCTAC | 0.834 RPM ratio (pull-down/input)
GATGATTGTTCTCCCAGCTGATGAATTTCGTTATTCGAGTAAACAAATTTTCCTAATCTTTCTGTTCAAGCGCCATCTAC | 1.01 RPM ratio (pull-down/input)
GATGATTGTTCTCCCAGCTGATGAATTAGTAGTGTCGAGTAAACAAATTTTCCTAATCTTTCTGTTCAAGCGCCATCTAC | 1 RPM ratio (pull-down/input)
GATGATTGTTCTCCCAGCTGATGAATTATTGATATCGAGTAAACAAATTTTCCTAATCTTTCTGTTCAAGCGCCATCTAC | 1.53 RPM ratio (pull-down/input)
GATGATTGTTCTCCCAGCTGATGAATTTTGTATTTCGAGTAAACAAATTTTCCTAATCTTTCTGTTCAAGCGCCATCTAC | 1.42 RPM ratio (pull-down/input)
GATGATTGTTCTCCCAGCTGATGAATTGGACAAATCGAGTAAACAAATTTTCCTAATCTTTCTGTTCAAGCGCCATCTAC | 1.05 RPM ratio (pull-down/input)
GATGATTGTTCTCCCAGCTGATGAATTATTATTATCGAGTAAACAAATTTTCCTAATCTTTCTGTTCAAGCGCCATCTAC | 2.52 RPM ratio (pull-down/input)
GATGATTGTTCTCCCAGCTGATGAATTTCTTATTTCGAGTAAACAAATTTTCCTAATCTTTCTGTTCAAGCGCCATCTAC | 1.07 RPM ratio (pull-down/input)
GATGATTGTTCTCCCAGCTGATGAATTGGTACCTTCGAGTAAACAAATTTTCCTAATCTTTCTGTTCAAGCGCCATCTAC | 0.97 RPM ratio (pull-down/input)
GATGATTGTTCTCCCAGCTGATGAATTCTCATGTTCGAGTAAACAAATTTTCCTAATCTTTCTGTTCAAGCGCCATCTAC | 0.861 RPM ratio (pull-down/input)
GATGATTGTTCTCCCAGCTGATGAATTTGGGCCATCGAGTAAACAAATTTTCCTAATCTTTCTGTTCAAGCGCCATCTAC | 0.878 RPM ratio (pull-down/input)
GATGATTGTTCTCCCAGCTGATGAATTCTGTTTCTCGAGTAAACAAATTTTCCTAATCTTTCTGTTCAAGCGCCATCTAC | 1.14 RPM ratio (pull-down/input)
GATGATTGTTCTCCCAGCTGATGAATTTGCGTGCTCGAGTAAACAAATTTTCCTAATCTTTCTGTTCAAGCGCCATCTAC | 1.05 RPM ratio (pull-down/input)
GATGATTGTTCTCCCAGCTGATGAATTACTTCATTCGAGTAAACAAATTTTCCTAATCTTTCTGTTCAAGCGCCATCTAC | 1.11 RPM ratio (pull-down/input)
GATGATTGTTCTCCCAGCTGATGAATTGGTTGTATCGAGTAAACAAATTTTCCTAATCTTTCTGTTCAAGCGCCATCTAC | 1.3 RPM ratio (pull-down/input)
GATGATTGTTCTCCCAGCTGATGAATTAGACAGTTCGAGTAAACAAATTTTCCTAATCTTTCTGTTCAAGCGCCATCTAC | 0.913 RPM ratio (pull-down/input)
GATGATTGTTCTCCCAGCTGATGAATTTGTTTCTTCGAGTAAACAAATTTTCCTAATCTTTCTGTTCAAGCGCCATCTAC | 1.7 RPM ratio (pull-down/input)
